Here are results for 32 compounds from ChEMBL document CHEMBL4513216, “Probing the Open Global Health Chemical Diversity Library for Multistage-Active Starting Points for Next-Generation Antimalarials” (ACS Infect Dis, 2020).

The campaign covered roughly 69,000 compounds. About 8,600 (12%) showed an effect of 50% or more. Many of the other results were omitted from the sample, so strong results are more common in it than they were.

The assay has as its system Plasmodium berghei. Description: Screen against P. berghei liver stage (PbLuc), transformed with Luciferase, at 10uM. It is filed as functional, HepG2. The note with it: tested at 10 uM.
Turning to `CCO[C@@H]1CC[C@H]2[C@H]1OCCN2CC1CCOCC1`, the INHIBITION is 27.6%. The figure for `c1cnc(CC2CCN(c3cnccn3)CC2)cn1` is 33.2%; for `CS(=O)(=O)c1cn[nH]c1C1CCCN(C(=O)CN2CCOCC2)C1` (configuration not stated) it is 20.8%; for `Cc1ccc(OCCCSC2=NCCN2)cc1` it is 39.1%. With `CC(C)NC(=O)CCNC(=O)c1cnc(Cc2ccc(F)cc2)s1`, the INHIBITION turned out to be 10.6%. Regarding `Cc1ccc(C(=O)N2CCCN(C)c3ccc(F)cc32)o1`, the INHIBITION was 16.5%.

For the compound `O=C(CNC(=O)Nc1cccc(Cl)c1SC(F)F)NC1CC1`, the INHIBITION is reported as 29.5%. For `O=C1CO[C@@H]2CN(C3CCOCC3)C[C@H]2N1Cc1ccncc1`, the INHIBITION is 73.6%. For the compound `O=C(c1cc(-c2cccs2)cs1)N1CCSCC1`, the INHIBITION is -61.1%. `CN(Cc1noc(-c2ccccc2)n1)C(=O)CSc1nnc(N)s1`: the INHIBITION is on record as 18.9%. In the case of `COc1ccc(-c2n[nH]cc2CN(C)Cc2nccn2C)c(F)c1`, the INHIBITION is given as 51.5%. For `c1c(CN2CCOCC2)nc2n1CCN(C1CCOCC1)C2`, the INHIBITION is recorded as 27.5%. For `CN(C)C(=O)CN1CCC2(COCc3cnc(-c4cccnc4)nc32)C1` (configuration not stated) the value was 69.3%; for `COc1ccc(CNC(=O)c2ccc(=O)n(C)c2)cc1C`, 11.8%; for `OC(COCc1ccccc1F)CN1CCC(Cn2cccn2)CC1` (configuration not stated), 46.3%. Take `Cc1cc(C(=O)N2CCC3(C2)CN(c2cccnc2)C(=O)CN3C)[nH]n1` (configuration not stated): the INHIBITION is reported as 22.4%.

Turning to `CCOc1ccccc1OC1CCN(C(=O)c2[nH]nc(C)c2Br)CC1`, the INHIBITION is reported as 2.97%. The figure for `O=C(NCc1cccs1)[C@@H]1CC[C@@H]2[C@@H](CCN2C2CCOCC2)O1` is 27.6%; for `Cn1cnnc1C1CCCN(Cc2nc(Cc3ccccc3)no2)C1` (configuration not stated) it is 3.13%; for `CC(C)Oc1cccc(CN2CCC(c3n[nH]c4ncccc34)CC2)c1` it is 66.5%. As for `CC(C)(O)c1cn(C[C@H]2C[C@@H]3CCN2C[C@@H]3C(=O)N2CCOCC2)nn1`, the INHIBITION was -0.473%. As to `CCCNc1cc(C(=O)N2CCOCC2)nc(C)n1`, the INHIBITION is given as 34.6%. For `COCCCNC(=O)Cc1cc(-c2ccccc2)on1` the value was -34.3%.

As to `COc1cc(NC2CCN(C3CCS(=O)(=O)CC3)CC2)ncn1`, the INHIBITION turned out to be -15%. Take `COCCNS(=O)(=O)c1c(C)sc2ccccc12`: the INHIBITION was -35%. For the compound `CNc1nc(C)c(C(=O)N2C[C@@H]3CC[C@H]2CN(c2cnccn2)C3)s1`, the INHIBITION is given as -26.1%. Take `CCc1nnc(C2Cc3ccccc3CN2Cc2nc(C3CC3)no2)o1` (configuration not stated): the INHIBITION stood at 60.9%.

As for `CC(C)Oc1ccc(C(=O)N2CCCCC2Cn2cccn2)cn1` (configuration not stated), the INHIBITION was -21.645%. Take `CC(C)Nc1ncnc2c1CCN(C(=O)N1CCOCC1)CC2`: the INHIBITION was determined as 75.4%. For `Cn1cnnc1C1CCN(C(=O)CCCOc2ccccc2)CC1` the value was 28.8%; for `CC(C)c1cc(C(=O)NCCc2nc(-c3cccnc3)n[nH]2)[nH]n1`, 12.365%.

Regarding `CCC(C(=O)NC1(COC)CCCC1)n1cccn1` (configuration not stated), the INHIBITION is reported as 8.08%.
